About 79,000 compounds went through this panel and 15% of them were active in at least one assay; those are over-represented in the sample as a whole. A number with no mark means an inactive call. The source made the active and inactive calls. Cut-off read from the data, not from the text of the source: active = growth inhibition above about 70%; inactive = the rest.

Assay [1] is described as follows: NCI Yeast Anticancer Drug Screen. Data for the rad50 strain (AID 155).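 Note: 0% = growth of vehicle-only cultures of the same strain.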 To be noted: S. cerevisiae rad50 strain growth inhibition; at 50.0 µM; active compounds read high. In short, it runs like this:
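Relative growth inhibition (compound vs vehicle) was measured in yeast with a defined repair-gene alteration.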

Assay [2] can be described thus: NCI Yeast Anticancer Drug Screen. Data for the mec2-1 strain (AID 157). To be noted: S. cerevisiae mec2-1 strain, at 50.0 µM, active compounds read high. An outline of the steps: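 Strain: mec2-1 (DNA repair/cell cycle alteration). Compound exposure, then growth measured; inhibition expressed relative to vehicle.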
Assay [3] is described as follows: NCI Yeast Anticancer Drug Screen. Data for the sgs1 mgt1 strain (AID 161).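 Note: 0% = growth of cultures given vehicle only.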 To be noted: S. cerevisiae sgs1 mgt1 strain, at 50.0 µM, active compounds read high. In short, it runs like this:
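Inhibition of yeast growth, normalised to vehicle-treated controls, is reported for a strain bearing genetic alterations in DNA damage repair.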

Assay [4] in a line: NCI Yeast Anticancer Drug Screen. Data for the cln2 rad14 strain (AID 165).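 Note: 0% = growth equal to vehicle treated cultures.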 The conditions noted are these: S. cerevisiae cln2 rad14 strain, at 50.0 µM, active compounds read high. An outline of the steps: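 Compounds are applied to the cln2 rad14 yeast strain, and growth is then compared with that of vehicle-treated cultures to give inhibition.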
The nature of assay [5]: NCI Yeast Anticancer Drug Screen. Data for the bub3 strain (AID 167). The conditions noted are these: S. cerevisiae bub3 mutant strain, at 50.0 µM, active compounds read high. An outline of the steps: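 Screening used yeast with an engineered genetic alteration affecting cell cycle control. Compound-exposed cultures were compared with vehicle cultures, and reduced growth was taken as inhibition.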

Assay [6] can be described thus: NCI Yeast Anticancer Drug Screen. Data for the mlh1 rad18 strain (AID 175). The conditions noted are these: S. cerevisiae mlh1 rad18 strain growth inhibition; at 50.0 µM; active compounds read high. An outline of the steps:
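Read-out is yeast growth inhibition, calculated against vehicle-only controls. The compound was applied to a strain engineered with DNA damage repair alterations.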

Regarding `CCOCCOCCOC(=O)c1ccccc1O`, the growth inhibition was -6.75% in assay [1]; 1.45% in assay [2]; -4.4% in assay [3]; -14.5% in assay [4]; 11.2% in assay [5]; 4.4% in assay [6].

With `Cc1cc(C)c(NC(=O)CC#N)cc1C`, the growth inhibition in assay [1] was -5%; in assay [2], -12.6%; in assay [3] it was -17.4%; in assay [4] it was -51.4%; in assay [5], -1.35%; in assay [6], -6.6%.

On to `CN(C)C=Nc1ccc2[nH]c3ccccc3c2c1`, for which the growth inhibition is -25.4% in assay [1]; -13.1% in assay [2]; -16.2% in assay [3]; 14.3% in assay [4]; 22.9% in assay [5]; 21.4% in assay [6].

For the molecule `COc1ccc([N+](=O)[O-])cc1NS(=O)(=O)c1ccc(NC(C)=O)cc1`, the growth inhibition was 1.6% in assay [1]; 18.7% in assay [2]; -5.55% in assay [3]; -1.25% in assay [4]; 23.8% in assay [5]; -19% in assay [6].

In the case of `Oc1ccc(N2CCOCC2)cc1`, the growth inhibition in assay [1] was 0.45%; in assay [2], 16.8%; in assay [3] it was 3.05%; in assay [4] it was -32%; in assay [5] it was 25.6%; in assay [6] it was 8.5%.

`C[C@@]12C[C@@H](c3ccccc3O1)N1CCCSC1=N2`: the growth inhibition in assay [1] is 20.2%; in assay [2], -16%; in assay [3], 4.6%; in assay [4], 32.8%; in assay [5], -9.8%; in assay [6], 12.4%.

With `O=C(O)c1c[nH]c2ccc([N+](=O)[O-])cc2c1=O`, the growth inhibition in assay [1] is -21%; in assay [2], -12.8%; in assay [3], -11.9%; in assay [4], 11.7%; in assay [5] it was -14%; in assay [6] it was -7.95%.

As for `NC(=O)NC1CC1c1ccccc1` (stereo unspecified), the growth inhibition in assay [1] was -6.6%; in assay [2] it was 4.1%; in assay [3], -2.7%; in assay [4], 22.1%; in assay [5], -10.3%; in assay [6] it was -1.45%.

Take `COC(=O)C(/C(=N/NC(N)=O)C(=O)Nc1c(C)cccc1C(C)(C)C)c1nc2ccc(Cl)cc2[nH]c1=O` (stereo unspecified): the growth inhibition in assay [1] was -3.9%; in assay [2] it was -15.7%; in assay [3], -7.4%; in assay [4], 3.3%; in assay [5] it was -11.2%; in assay [6], 0.1%.

As to `COc1cc2nc(C)oc(=O)c2cc1OC`, the growth inhibition in assay [1] is 19.1%; in assay [2] it was -16.8%; in assay [3], 10.9%; in assay [4], -28.4%; in assay [5] it was -12.3%; in assay [6], 0.85%.

For the molecule `O=C(O)CSCc1cc2c(O)c(c1)Cc1cc(CSCC(=O)O)cc(c1O)Cc1cc(CSCC(=O)O)cc(c1O)Cc1cc(CSCC(=O)O)cc(c1O)C2`, the growth inhibition in assay [1] is -6.9%; in assay [2], -5.6%; in assay [3], -6.55%; in assay [4] it was 14.7%; in assay [5], 43.8%; in assay [6], -0.1%.

As to `CC1=CC(O)(c2ccccc2)C(N2CCOCC2)N1O` (stereo unspecified), the growth inhibition in assay [1] was -2.85%; in assay [2], -25.6%; in assay [3] it was -3.5%; in assay [4], 13.6%; in assay [5], 23.4%; in assay [6], -8.55%.

For the molecule `c1nnc2c3c4c(sc3ncn12)CCCC4`, the growth inhibition in assay [1] is 0.4%; in assay [2], -5.05%; in assay [3] it was 2.4%; in assay [4], -24.7%; in assay [5], -0.1%; in assay [6], 4.55%.

For the molecule `C[N+]1(C)CCC2=CC(=O)CC(c3ccccc3)C2C1` (stereo unspecified), the growth inhibition is 11.7% in assay [1]; -0.6% in assay [2]; 12.6% in assay [3]; 20.8% in assay [4]; -3.3% in assay [5]; -12% in assay [6].

With `CON1C(=O)c2ccccc2C1=O`, the growth inhibition was 1.15% in assay [1]; 4% in assay [2]; -7.85% in assay [3]; -4.6% in assay [4]; -22.4% in assay [5]; -9.3% in assay [6].

With `Cc1ccc(C(=O)N/N=C/c2ccc(N(C)C)cc2Cl)cc1`, the growth inhibition in assay [1] was 39.5%; in assay [2] it was 20.2%; in assay [3], 16.4%; in assay [4], 22.9%; in assay [5] it was 61%; in assay [6], 21.9%.

Take `CNC(=O)c1nnn(Cc2ccc(OC)cc2)c1Cl`: the growth inhibition is -8.05% in assay [1]; -8.9% in assay [2]; -14.7% in assay [3]; -69% in assay [4]; -1.3% in assay [5]; -8.15% in assay [6].

On to `CC(=O)OCC1OC(n2cc(I)c(=O)[nH]c2=O)C(OC(C)=O)C(OC(C)=O)C1OC(C)=O` (stereo unspecified), for which the growth inhibition in assay [1] is -29.9%; in assay [2], -22.1%; in assay [3] it was -12.2%; in assay [4] it was -27.4%; in assay [5] it was -29.5%; in assay [6], -13.2%.

As to `Nc1ccc(C(=O)NN2C(=O)C(Cl)C2c2ccccc2Cl)cc1` (stereo unspecified), the growth inhibition in assay [1] is 45.2%; in assay [2], 32.7%; in assay [3], 27.9%; in assay [4], 38.8%; in assay [5] it was 38.3%; in assay [6], 31.5%.

Regarding `CC(=O)CC(=O)NCc1ccccc1`, the growth inhibition in assay [1] is 10.7%; in assay [2] it was -15.9%; in assay [3] it was 25%; in assay [4], 17.2%; in assay [5], 1.55%; in assay [6], 5.15%.

As to `Clc1ccc(C(n2cc(Br)cn2)n2cc(Br)cn2)cc1`, the growth inhibition was 89.6% (active) in assay [1]; 90.8% (active) in assay [2]; 90.7% (active) in assay [3]; 90.2% (active) in assay [4]; 91% (active) in assay [5]; 87.5% (active) in assay [6].

(Values after PubChem BioAssay (NCI).)
